# From PubChem BioAssay
# “And” between values parts separate entries of the source, which are not always exact repeats. Equal values may be shown once. The source made the active and inactive calls. No stated cut-off is given here; in the data, active means inhibition above about 80%; inactive means the rest.
# Assay: BT084 cell growth, single and combined drugs, ICGC_MB145, cisplatin and BGB IC40 combos (AID 1671461);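 further: cells exposed to drugs for 96 hours; 0% = vehicle DMSO and 100% = high DMSO full killing control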
# Conditions: BT084 medulloblastoma cells, drug combinations, cisplatin combination, at 5 µM, stronger effect = higher value
row,SMILES,inhibition
1,Cc1c(N)nc(C(CC(N)=O)NCC(N)C(N)=O)nc1C(=O)NC(C(=O)NC(C)C(O)C(C)C(=O)NC(C(=O)NCCc1nc(-c2nc(C(=O)NCCC[S+](C)C)cs2)cs1)C(C)O)C(O[C@@H]1O[C@@H](CO)[C@@H](O)[C@H](O)[C@@H]1O[C@H]1O[C@H](CO)[C@@H](O)[C@H](OC(N)=O)[C@@H]1O)c1cnc[nH]1 (stereo not given in full),4.08% and 10.3%
2,O=c1[nH]c(=O)n(C2OC(CO)C(O)C2O)cc1F (stereo not given),-1.49%
3,O=P(O)(NCCCl)NCCCl,-12.8%
4,CC1(C)C(C(=O)Nc2ccc(S(=O)(=O)c3ccc(NC(=O)C4C(C)(C)C4(C)C)cc3)cc2)C1(C)C,-82%
5,CCC1(O)C(=O)OCc2c1cc1n(c2=O)Cc2cc3ccccc3nc2-1 (stereo not given),44.9% and 40.2%
6,NC(Cc1ccc(N(CCCl)CCCl)cc1)C(=O)O (stereo not given),35.1%
7,COc1cc([C@@H]2c3cc4c(cc3[C@H](O)[C@H]3COC(=O)[C@H]23)OCO4)cc(OC)c1O,43.4% and 22.5%
8,COc1cc(C2c3cc4c(cc3C(O)C3COC(=O)C23)OCO4)cc(OC)c1OC (stereo not given),48.4%

# Same assay, conditions: BT084 medulloblastoma cells, drug combinations, measured here: BGB IC40 combination 0.05 uM, at 0.05 µM, stronger effect = higher value
row,SMILES,inhibition
1,Cc1c(N)nc(C(CC(N)=O)NCC(N)C(N)=O)nc1C(=O)NC(C(=O)NC(C)C(O)C(C)C(=O)NC(C(=O)NCCc1nc(-c2nc(C(=O)NCCC[S+](C)C)cs2)cs1)C(C)O)C(O[C@@H]1O[C@@H](CO)[C@@H](O)[C@H](O)[C@@H]1O[C@H]1O[C@H](CO)[C@@H](O)[C@H](OC(N)=O)[C@@H]1O)c1cnc[nH]1 (stereo not given in full),-1.66% and -25.1%
2,O=c1[nH]c(=O)n(C2OC(CO)C(O)C2O)cc1F (stereo not given),2.24%
3,O=P(O)(NCCCl)NCCCl,-21.5%
4,CC1(C)C(C(=O)Nc2ccc(S(=O)(=O)c3ccc(NC(=O)C4C(C)(C)C4(C)C)cc3)cc2)C1(C)C,-20.9%
5,CCC1(O)C(=O)OCc2c1cc1n(c2=O)Cc2cc3ccccc3nc2-1 (stereo not given),23.9% and 38.2%
6,NC(Cc1ccc(N(CCCl)CCCl)cc1)C(=O)O (stereo not given),-5.01%
7,COc1cc([C@@H]2c3cc4c(cc3[C@H](O)[C@H]3COC(=O)[C@H]23)OCO4)cc(OC)c1O,7.15% and -9.48%
8,COc1cc(C2c3cc4c(cc3C(O)C3COC(=O)C23)OCO4)cc(OC)c1OC (stereo not given),22.9%

# Same assay, conditions: BT084 medulloblastoma cells, drug combinations, single agent, at 5 µM, stronger effect = higher value
row,SMILES,inhibition
1,Cc1c(N)nc(C(CC(N)=O)NCC(N)C(N)=O)nc1C(=O)NC(C(=O)NC(C)C(O)C(C)C(=O)NC(C(=O)NCCc1nc(-c2nc(C(=O)NCCC[S+](C)C)cs2)cs1)C(C)O)C(O[C@@H]1O[C@@H](CO)[C@@H](O)[C@H](O)[C@@H]1O[C@H]1O[C@H](CO)[C@@H](O)[C@H](OC(N)=O)[C@@H]1O)c1cnc[nH]1 (stereo not given in full),-12.7% and -10.7%
2,O=c1[nH]c(=O)n(C2OC(CO)C(O)C2O)cc1F (stereo not given),11.9%
3,O=P(O)(NCCCl)NCCCl,-15.7%
4,CC1(C)C(C(=O)Nc2ccc(S(=O)(=O)c3ccc(NC(=O)C4C(C)(C)C4(C)C)cc3)cc2)C1(C)C,2.54%
5,CCC1(O)C(=O)OCc2c1cc1n(c2=O)Cc2cc3ccccc3nc2-1 (stereo not given),-2.08% and -14.2%
6,NC(Cc1ccc(N(CCCl)CCCl)cc1)C(=O)O (stereo not given),-20.7%
7,COc1cc([C@@H]2c3cc4c(cc3[C@H](O)[C@H]3COC(=O)[C@H]23)OCO4)cc(OC)c1O,73.2% and 24.9%
8,COc1cc(C2c3cc4c(cc3C(O)C3COC(=O)C23)OCO4)cc(OC)c1OC (stereo not given),62.7%

# Assay: RCMB18 cell growth, single agent and combined, cisplatin and BGB IC40 combos (AID 1671462);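 further: cells exposed to compound for four days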
# Conditions: RCMB18 medulloblastoma cells, at 0.5 µM, stronger effect = higher value
row,SMILES,inhibition
1,Cc1c(N)nc(C(CC(N)=O)NCC(N)C(N)=O)nc1C(=O)NC(C(=O)NC(C)C(O)C(C)C(=O)NC(C(=O)NCCc1nc(-c2nc(C(=O)NCCC[S+](C)C)cs2)cs1)C(C)O)C(O[C@@H]1O[C@@H](CO)[C@@H](O)[C@H](O)[C@@H]1O[C@H]1O[C@H](CO)[C@@H](O)[C@H](OC(N)=O)[C@@H]1O)c1cnc[nH]1 (stereo not given in full),32.3% (inactive) and -22.9% (inactive)
2,O=c1[nH]c(=O)n(C2OC(CO)C(O)C2O)cc1F (stereo not given),33.4% (inactive)
3,O=P(O)(NCCCl)NCCCl,-17.3% (inactive)
4,CC1(C)C(C(=O)Nc2ccc(S(=O)(=O)c3ccc(NC(=O)C4C(C)(C)C4(C)C)cc3)cc2)C1(C)C,-8.5% (inactive)
5,CCC1(O)C(=O)OCc2c1cc1n(c2=O)Cc2cc3ccccc3nc2-1 (stereo not given),7.46% (inactive) and 14.2% (inactive)
6,NC(Cc1ccc(N(CCCl)CCCl)cc1)C(=O)O (stereo not given),-26.4% (inactive)
7,COc1cc([C@@H]2c3cc4c(cc3[C@H](O)[C@H]3COC(=O)[C@H]23)OCO4)cc(OC)c1O,6.51% (inactive) and -0.09% (inactive)
8,COc1cc(C2c3cc4c(cc3C(O)C3COC(=O)C23)OCO4)cc(OC)c1OC (stereo not given),21.7% (inactive)

# Same assay, conditions: RCMB18 medulloblastoma cells, cisplatin combo, at 5 µM, stronger effect = higher value
row,SMILES,inhibition
1,Cc1c(N)nc(C(CC(N)=O)NCC(N)C(N)=O)nc1C(=O)NC(C(=O)NC(C)C(O)C(C)C(=O)NC(C(=O)NCCc1nc(-c2nc(C(=O)NCCC[S+](C)C)cs2)cs1)C(C)O)C(O[C@@H]1O[C@@H](CO)[C@@H](O)[C@H](O)[C@@H]1O[C@H]1O[C@H](CO)[C@@H](O)[C@H](OC(N)=O)[C@@H]1O)c1cnc[nH]1 (stereo not given in full),15.5% and 7.73%
2,O=c1[nH]c(=O)n(C2OC(CO)C(O)C2O)cc1F (stereo not given),75.4%
3,O=P(O)(NCCCl)NCCCl,5.67%
4,CC1(C)C(C(=O)Nc2ccc(S(=O)(=O)c3ccc(NC(=O)C4C(C)(C)C4(C)C)cc3)cc2)C1(C)C,-42.1%
5,CCC1(O)C(=O)OCc2c1cc1n(c2=O)Cc2cc3ccccc3nc2-1 (stereo not given),72.3% and 80.4%
6,NC(Cc1ccc(N(CCCl)CCCl)cc1)C(=O)O (stereo not given),81.5%
7,COc1cc([C@@H]2c3cc4c(cc3[C@H](O)[C@H]3COC(=O)[C@H]23)OCO4)cc(OC)c1O,39.6% and 46.7%
8,COc1cc(C2c3cc4c(cc3C(O)C3COC(=O)C23)OCO4)cc(OC)c1OC (stereo not given),29.2%
